Data published in paper PMC8384837, “Expanding the binding specificity for RNA recognition by a PUF domain”.
Numbering of substitutions follows the chain as printed.

How the values were obtained:
Experiment in all cases: yeast three-hybrid, YBZ-1, SC-Leu-His + 0.5 mM 3-AT, 4 days
Settings in all cases: tags: N-Gal4 AD-HA kept; label: inside an RPR1-promoter hybrid RNA with tandem MS2 sites; ssRNA
[1] = target: T1, PUM1 PUF domain R6-RFG (Homo sapiens, UniProt Q14671 828-1176, N1043R;Y1044F;Q1047G)
T1 sequence: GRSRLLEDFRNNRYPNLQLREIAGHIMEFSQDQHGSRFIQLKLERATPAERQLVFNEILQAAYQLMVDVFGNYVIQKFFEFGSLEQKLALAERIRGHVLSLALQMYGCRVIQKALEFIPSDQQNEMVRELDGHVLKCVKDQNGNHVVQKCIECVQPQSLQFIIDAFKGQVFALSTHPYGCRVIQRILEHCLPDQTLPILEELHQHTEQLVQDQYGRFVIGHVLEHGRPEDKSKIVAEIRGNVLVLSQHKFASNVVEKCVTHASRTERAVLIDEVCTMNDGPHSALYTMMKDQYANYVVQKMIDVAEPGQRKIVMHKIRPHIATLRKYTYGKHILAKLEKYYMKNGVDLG
Method in brief: (§1)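 The interaction score is the log change in variant frequency from input to selection. Scores were computed in log2 with a pseudocount of 1 for absent variants, using Illumina sequencing of PCR-amplified repeat regions. The input came from four days on SC-Leu and the selection from four days on SC-Leu-His + 0.5 mM 3-AT. The cells were strain YBZ-1 (LexA–MS2 coat fusion, HIS3 reporter) co-expressing Pumilio-1 PUF domain libraries and matching RNA elements from a centromeric plasmid.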

[2] = target: T2, PUM1 PUF domain R6-YHR (Homo sapiens, UniProt Q14671 828-1176, N1043Y;Y1044H;Q1047R)
T2 sequence: T1 sequence with R216Y, F217H, G220R
Method in brief: as §1

[3] = target: T3, PUM1 PUF domain R6-SHK (Homo sapiens, UniProt Q14671 828-1176, N1043S;Y1044H;Q1047K)
T3 sequence: T1 sequence with R216S, F217H, G220K
Method in brief: as §1

[4] = target: T4, PUM1 PUF domain R6-LHS (Homo sapiens, UniProt Q14671 828-1176, N1043L;Y1044H;Q1047S)
T4 sequence: T1 sequence with R216L, F217H, G220S
Method in brief: as §1

[5] = target: PUM1 PUF domain R8-RHC (Homo sapiens, UniProt Q14671 828-1176, N1122R;Y1123H;Q1126C)
Method in brief: as §1

[6] = target: PUM1 PUF domain R5-LSR (Homo sapiens, UniProt Q14671 828-1176, C1007L;R1008S;Q1011R)
Method in brief: as §1

[7] = target: T5, PUM1 PUF domain R6-CYR (Homo sapiens, UniProt Q14671 828-1176, N1043C;Q1047R)
T5 sequence: T1 sequence with R216C, F217Y, G220R
Method in brief: as §1

[8] = target: PUM1 PUF domain R8-YWR (Homo sapiens, UniProt Q14671 828-1176, N1122Y;Y1123W;Q1126R)
Method in brief: as §1

[9] = target: T6, PUM1 PUF domain R6-RFR (Homo sapiens, UniProt Q14671 828-1176, N1043R;Y1044F;Q1047R)
T6 sequence: T1 sequence with G220R
Method in brief: as §1

[10] = target: PUM1 PUF domain R8-TYR (Homo sapiens, UniProt Q14671 828-1176, N1122T;Q1126R)
Method in brief: as §1

[11] = target: PUM1 PUF domain R8-TFK (Homo sapiens, UniProt Q14671 828-1176, N1122T;Y1123F;Q1126K)
Method in brief: as §1

[12] = target: PUM1 PUF domain R8-KRI (Homo sapiens, UniProt Q14671 828-1176, N1122K;Y1123R;Q1126I)
Method in brief: as §1

[13] = target: PUM1 PUF domain R2-DWI (Homo sapiens, UniProt Q14671 828-1176, N899D;Y900W;Q903I)
Method in brief: as §1

[14] = target: PUM1 PUF domain R1-GQK (Homo sapiens, UniProt Q14671 828-1176, S863G;R864Q;Q867K)
Method in brief: as §1

[15] = target: PUM1 PUF domain R1-KYS (Homo sapiens, UniProt Q14671 828-1176, S863K;R864Y;Q867S)
Method in brief: as §1

[16] = target: PUM1 PUF domain R1-RGM (Homo sapiens, UniProt Q14671 828-1176, S863R;R864G;Q867M)
Method in brief: as §1

[17] = target: PUM1 PUF domain R3-RAY (Homo sapiens, UniProt Q14671 828-1176, C935R;R936A;Q939Y)
Method in brief: as §1

GGCUAGAACUAGUGGAUCCCCCGGCGCCCGGCGGCUCGAGCCCGGGUAAGUGUAAAUAGUCUGCAUGCCGCCGGGCGCCAUGCCUGCAGGUCGACUCUAGAAAACAUG
binding signal [1]: 3.56 log2 enrichment (interaction score) | binding signal [2]: 4.05 log2 enrichment (interaction score) | binding signal [3]: 3.34 log2 enrichment (interaction score) | binding signal [4]: 2.24 log2 enrichment (interaction score) | binding signal [5]: 3.41 log2 enrichment (interaction score) | binding signal [6]: 0.51 log2 enrichment (interaction score) | binding signal [7]: 5.11 log2 enrichment (interaction score) | binding signal [8]: 4.66 log2 enrichment (interaction score) | binding signal [9]: 3.75 log2 enrichment (interaction score) | binding signal [10]: 4.56 log2 enrichment (interaction score) | binding signal [11]: 2.11 log2 enrichment (interaction score)

GGCUAGAACUAGUGGAUCCCCCGGCGCCCGGCGGCUCGAGCCCGGGUAAGCGUAAAUAGUCUGCAUGCCGCCGGGCGCCAUGCCUGCAGGUCGACUCUAGAAAACAUG
binding signal [12]: 2.91 log2 enrichment (interaction score) | binding signal [5]: 4.55 log2 enrichment (interaction score) | binding signal [8]: 4.53 log2 enrichment (interaction score) | binding signal [10]: 5.46 log2 enrichment (interaction score) | binding signal [11]: 5.88 log2 enrichment (interaction score)

GGCUAGAACUAGUGGAUCCCCCGGCGCCCGGCGGCUCGAGCCCGGGUAAGUGUAAAAAGUCUGCAUGCCGCCGGGCGCCAUGCCUGCAGGUCGACUCUAGAAAACAUG
binding signal [13]: 6.3 log2 enrichment (interaction score)

GGCUAGAACUAGUGGAUCCCCCGGCGCCCGGCGGCUCGAGCCCGGGUAAGUGUCAAUAGUCUGCAUGCCGCCGGGCGCCAUGCCUGCAGGUCGACUCUAGAAAACAUG
binding signal [6]: 2.6 log2 enrichment (interaction score)

GGCUAGAACUAGUGGAUCCCCCGGCGCCCGGCGGCUCGAGCCCGGGUAAGUGUAAAUCGUCUGCAUGCCGCCGGGCGCCAUGCCUGCAGGUCGACUCUAGAAAACAUG
binding signal [14]: 3.53 log2 enrichment (interaction score) | binding signal [15]: 5.18 log2 enrichment (interaction score) | binding signal [16]: 0.98 log2 enrichment (interaction score)

GGCUAGAACUAGUGGAUCCCCCGGCGCCCGGCGGCUCGAGCCCGGGUAAGUGCAAAUAGUCUGCAUGCCGCCGGGCGCCAUGCCUGCAGGUCGACUCUAGAAAACAUG
binding signal [7]: 5.44 log2 enrichment (interaction score)

GGCUAGAACUAGUGGAUCCCCCGGCGCCCGGCGGCUCGAGCCCGGGUAAGUGAAAAUAGUCUGCAUGCCGCCGGGCGCCAUGCCUGCAGGUCGACUCUAGAAAACAUG
binding signal [9]: 1.66 log2 enrichment (interaction score)

GGCUAGAACUAGUGGAUCCCCCGGCGCCCGGCGGCUCGAGCCCGGGUAAGUGUAAUUAGUCUGCAUGCCGCCGGGCGCCAUGCCUGCAGGUCGACUCUAGAAAACAUG
binding signal [17]: 3.92 log2 enrichment (interaction score)

GGCUAGAACUAGUGGAUCCCCCGGCGCCCGGCGGCUCGAGCCCGGGUAAGUGUAAAUUGUCUGCAUGCCGCCGGGCGCCAUGCCUGCAGGUCGACUCUAGAAAACAUG
binding signal [16]: 2.74 log2 enrichment (interaction score)
